Sampled rows, rich in hits. Any-hit rate of the full collection: about 10%.
Six1-Eya2 blk: inhibitors of human Six1/Eya2 interaction. AlphaScreen GST-Six1/His-Eya2 binding, biochemical; stronger effect = lower value. actives 0.56% (n = 360,000). AID 651725. activity change, % (no concentration beside the values); in the data active means activity change below about -65%; inconclusive means mostly about -30% to -63%; further: on the % scale 0 is the no-effect control and ±100 the full control effect
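GST-Six1 + His-Eya2 (5X stock: 250/500 nM); Tris pH 8.0, 300 mM NaCl, 0.05% BSA, 0.02% Tween 20; GSH donor/Ni acceptor beads; 1 h 37 °C dark; AlphaScreen readout.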
CtBP-E1A blk: inhibitors of CtBP/E1A interaction; AlphaScreen GST-E1A/His-CtBP binding, 1536-well; stronger effect = lower value; activity change, % (concentration not given with the values); actives 0.49% (n = 340,000); AID 651724; in the data active means activity change below about -65%; inconclusive means mostly about -30% to -63%; further: on the % scale 0 is the no-effect control and ±100 the full control effect
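Protein mix (5X: 125 nM each GST-E1A, His-CtBP) was incubated with pinned compound 2 h at 37 deg C in dark, in 50 mM Tris pH 8.0 buffer with 300 mM NaCl. Glutathione donor and nickel acceptor beads followed; AlphaScreen signal read after 1 h.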
BAZ2B inh: BAZ2B (human) inhibition; AlphaScreen BAZ2B-H3K14Ac peptide displacement; Potency, µM (doses to about 114 µM), for the others: top-dose activity change, negative = inhibition, usual class: inhibitors; actives 4.4% (n = 360,000); AID 504333; further: potency means the concentration at half of the fitted maximal effect; on the % scale 0 is the no-effect control and ±100 the full control effect; nearly all actives have a fitted effect of over 60% in size
Target sequence (Q9UIF8 whole entry, looked up): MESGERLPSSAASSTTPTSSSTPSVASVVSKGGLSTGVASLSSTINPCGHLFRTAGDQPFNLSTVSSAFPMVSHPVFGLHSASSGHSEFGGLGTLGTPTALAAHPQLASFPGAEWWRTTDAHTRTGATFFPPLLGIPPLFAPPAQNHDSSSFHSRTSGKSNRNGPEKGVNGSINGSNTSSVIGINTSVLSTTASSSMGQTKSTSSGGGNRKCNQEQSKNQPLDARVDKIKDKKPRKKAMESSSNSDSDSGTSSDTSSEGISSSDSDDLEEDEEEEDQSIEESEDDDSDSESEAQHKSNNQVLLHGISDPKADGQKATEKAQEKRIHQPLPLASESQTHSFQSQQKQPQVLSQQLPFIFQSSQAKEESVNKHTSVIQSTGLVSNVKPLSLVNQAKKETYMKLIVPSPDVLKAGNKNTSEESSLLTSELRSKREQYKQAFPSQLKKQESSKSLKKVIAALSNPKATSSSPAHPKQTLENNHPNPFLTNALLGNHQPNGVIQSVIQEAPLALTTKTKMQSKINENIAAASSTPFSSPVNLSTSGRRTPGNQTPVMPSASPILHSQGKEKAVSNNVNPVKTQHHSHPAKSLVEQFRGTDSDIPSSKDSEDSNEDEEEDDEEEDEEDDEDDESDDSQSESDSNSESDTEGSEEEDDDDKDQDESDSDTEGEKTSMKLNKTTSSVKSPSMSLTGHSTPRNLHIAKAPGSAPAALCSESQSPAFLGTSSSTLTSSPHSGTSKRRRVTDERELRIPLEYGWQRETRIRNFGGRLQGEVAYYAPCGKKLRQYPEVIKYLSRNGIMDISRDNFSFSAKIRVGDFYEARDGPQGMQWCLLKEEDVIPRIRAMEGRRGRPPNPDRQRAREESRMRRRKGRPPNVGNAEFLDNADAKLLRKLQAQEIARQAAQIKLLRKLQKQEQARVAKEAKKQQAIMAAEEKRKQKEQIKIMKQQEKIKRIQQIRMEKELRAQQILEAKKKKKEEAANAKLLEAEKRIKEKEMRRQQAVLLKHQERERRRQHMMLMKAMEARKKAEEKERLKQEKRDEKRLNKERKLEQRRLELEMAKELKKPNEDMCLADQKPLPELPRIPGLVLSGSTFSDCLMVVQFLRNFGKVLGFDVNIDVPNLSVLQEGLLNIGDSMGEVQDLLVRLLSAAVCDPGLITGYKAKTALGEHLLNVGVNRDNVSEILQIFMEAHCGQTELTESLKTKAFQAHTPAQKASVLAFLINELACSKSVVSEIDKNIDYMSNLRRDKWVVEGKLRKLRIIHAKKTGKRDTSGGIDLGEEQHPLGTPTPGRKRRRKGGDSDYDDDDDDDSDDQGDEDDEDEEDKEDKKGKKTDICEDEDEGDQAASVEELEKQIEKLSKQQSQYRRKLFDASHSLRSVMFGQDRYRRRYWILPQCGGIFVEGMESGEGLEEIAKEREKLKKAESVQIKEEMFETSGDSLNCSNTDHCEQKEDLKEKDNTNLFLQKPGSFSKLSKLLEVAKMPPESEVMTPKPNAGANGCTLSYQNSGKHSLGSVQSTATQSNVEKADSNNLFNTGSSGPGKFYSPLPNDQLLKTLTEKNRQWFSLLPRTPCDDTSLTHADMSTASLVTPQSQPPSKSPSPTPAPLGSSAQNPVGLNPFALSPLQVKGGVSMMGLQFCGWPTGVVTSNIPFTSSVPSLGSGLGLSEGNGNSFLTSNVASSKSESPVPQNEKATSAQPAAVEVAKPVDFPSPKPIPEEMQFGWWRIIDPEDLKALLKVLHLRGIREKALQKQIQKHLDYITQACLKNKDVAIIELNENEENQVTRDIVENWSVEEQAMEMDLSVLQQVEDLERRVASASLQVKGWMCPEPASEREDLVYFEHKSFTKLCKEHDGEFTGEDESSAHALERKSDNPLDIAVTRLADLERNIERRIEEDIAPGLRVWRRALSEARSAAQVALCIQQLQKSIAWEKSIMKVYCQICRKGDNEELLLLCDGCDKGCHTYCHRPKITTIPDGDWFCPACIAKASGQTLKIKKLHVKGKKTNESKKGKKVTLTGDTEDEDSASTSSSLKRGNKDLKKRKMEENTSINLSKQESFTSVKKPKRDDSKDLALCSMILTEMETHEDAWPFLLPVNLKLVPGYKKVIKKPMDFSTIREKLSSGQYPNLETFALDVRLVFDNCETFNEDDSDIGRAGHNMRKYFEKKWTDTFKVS
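AlphaScreen displacement of biotin-H3(5-23)K14Ac peptide (50 nM final) from BAZ2B (50 nM final) in PBS pH 7.4, 0.01% Tween-20; complex preformed 30 min RT, then compounds (top 110 uM) 30 min RT, beads 20 min dark.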
JMJD2A Tudor inh: inhibitors of human JMJD2A Tudor domain | O75164 | AlphaScreen JMJD2A-Tudor / H3K4me3 peptide binding | Potency, µM (top dose mostly 114 µM), for the others: at the top dose activity change, negative = inhibition, hits mostly inhibitors | actives 4.4% (n = 390,000); further: potency means the concentration at half of the fitted maximal effect; on the % scale 0 is the no-effect control and ±100 the full control effect; nearly all actives have a fitted effect of over 50% in size
HP1b binding inh: inhibitors of HP1-beta chromodomain binding to methylated histone tails. P83916. AlphaScreen HP1-beta / biotin-H3K9me3 peptide binding. Potency, µM (titrated, usually from 114 µM), for the others: top-dose activity change, negative = inhibition, most hits filed as inhibitors. actives 0.56% (n = 390,000); further: potency means the concentration at half of the fitted maximal effect; nearly all actives have a fitted effect of over 70% in size
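Compound inhibition of the preformed complex between 50 nM HP1-beta and 50 nM biotinylated H3K9me3 peptide was read by AlphaScreen. Buffer was PBS pH 7.4 with 0.01% Tween-20. Incubations ran 30 min at room temperature, with 10 ug/mL donor/acceptor beads.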
G9a inh: inhibitors of human histone lysine methyltransferase G9a; G9a H3K9 monomethylation, AlphaScreen, 2 h; Potency, µM (series often up to 102 µM), inactives show top-dose activity, negative = inhibition, usual class: inhibitors; actives 8.8% (n = 350,000); AID 504332; further: potency means the concentration at half of the fitted maximal effect; on the % scale 0 is the no-effect control and ±100 the full control effect; nearly all actives have a fitted effect of over 75% in size
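AlphaScreen read-out: biotin-H3K9 peptide (500 nM) methylation by 20 nM enzyme with 20 uM SAM, 2 h at room temperature after 15 min compound preincubation; anti-monomethyl H3K9 antibody plus donor/acceptor beads, 10 min dark.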
Starred values were filed as active, the others as inactive; ? = inconclusive; · = no result given; [ ] = dose if it differs, or a comment. Unless noted, the call rests on the fitted dose curve; in most records, active means well fitted inhibition curve with a large enough effect; inconclusive means small, poorly fitted or top-dose-only effect; inactive means no such curve, though single readings can be large or run the other way.

SMILES	Six1-Eya2 blk	CtBP-E1A blk	BAZ2B inh	JMJD2A Tudor inh	HP1b binding inh	G9a inh
O=C(CCN1C(=O)c2ccccc2C1=O)Nc1ccccc1C(F)(F)F	-2.2	·	0.7%	-9.9%	37.9%	44.7µM*
COCCNc1oc(-c2ccco2)nc1S(=O)(=O)c1ccccc1	-2.6	-4.6	-10.3%	-15.1%	24.2%	?
O=C(CSc1nnc(-c2cccs2)n1-c1ccccc1)NCc1ccc2c(c1)OCO2	-0.9	-1.9	-8.3%	-28.6%	29.2%	-23.2%[12.7 µM]
COc1ccc(/C=N/Nc2cc(N3CCCC3)nc(N3CCCC3)n2)cc1	?	-23.2	?	?	-10.1%	22.4µM*
COc1cc(C2C(C(=O)c3ccco3)=C(O)C(=O)N2Cc2ccccc2)ccc1O (stereo not given)	1.4	2.0	-29.1%	56.2µM*	-5.4%	70.8µM*
O=S(=O)(c1ccc(Cl)cc1)N1CCN(c2nc(-c3ccc(F)cc3)nc3cc(Cl)ccc23)CC1	·	·	·	-2.7%	53.3%	·
Cc1c(P(=S)(c2ccccc2)c2ccccc2)[n+]2ccccc2n1CCCc1ccccc1	·	·	·	-17.0%	·	·
O=S(=O)(/N=C/c1c(O)ccc2ccccc12)c1ccccc1	0.0	2.2	-20.3%	56.2µM*	79.4µM*	1.41µM*
Cc1ccc(C)c(Nc2c([N+](=O)[O-])ccc3nonc23)c1	0.0	?	3.55µM*	-31.2%	?	?
CCOC(=O)CNC(=O)CSc1nc(-c2ccc(OC)cc2)ns1	-10.9	-14.5	-11.8%	-15.8%	?	17.8µM*
CC1C(=O)N(Cc2cn(CCC3OCCCO3)nn2)CCS(=O)(=O)N1Cc1ccc(-c2ccc(Cl)c(Cl)c2)cc1 (stereo not given)	-10.4	-24.6	·	·	·	·
CCCCn1nnnc1C(c1ccccc1)N1CCN(c2ncc(C(F)(F)F)cc2Cl)CC1 (stereo not given)	0.1	0.3	·	·	·	·
NC(=O)COC(=O)c1cc(-c2ccco2)nc2ccccc12	-12.1	-13.5	-24.0%	-19.0%	6.0%	15.8µM*
COc1ccc(-n2nc3c(c2NC(=O)COc2cccc(OC)c2)CS(=O)(=O)C3)cc1	-4.8	3.4	?	?	-18.8%	17.8µM*
O=C(N/N=C/c1cccc(O)c1)c1ccccc1O	-1.4	-14.1	-16.5%	-7.4%[11.4 µM]	55.8%	21.3%
COC(=O)C1CSc2[nH]c(=O)sc2C1c1ccc(OC)c(OC)c1 (stereo not given)	-1.6	-4.5	-28.8%	-9.0%	-4.8%	70.8µM*
COc1ccc(C2CC(=O)c3cc(-c4nc(-c5cccc([N+](=O)[O-])c5)cs4)c(=O)n(-c4ccc(C)c(C)c4)c3C2)cc1 (stereo not given)	·	·	-38.6%	-21.5%	36.7%	11.2µM*
NC(=O)CSc1nnc(-c2ccccn2)n1N	-6.5	·	22.4µM*	70.8µM*	30.0%	-7.4%
O=C(COC(=O)c1ccccc1O)Nc1ncc(Cl)cc1Cl	-17.9	-4.9	50.1µM*	?	-10.5%	35.5µM*
CCN1C(=O)/C(=c2\sc3nc(=O)c(Cc4ccccc4)nn3c2=O)c2ccccc21	1.5	-0.3	?	?	-31.4%	25.1µM*
CCCc1nn2c(=O)cc(COC(=O)CNC(=O)COc3ccc(C)cc3)nc2s1	·	·	-7.5%	-3.3%	28.5%	9.2%[59 µM]
O=C1/C(=C\c2ccccn2)SC(=S)N1Nc1ncc(C(F)(F)F)cc1Cl	-8.6	-11.1	79.4µM*	56.2µM*	-33.2%	10µM*
CCCCC[C@@H]1C=C(C(=O)O)[C@H](c2ccc(C)cc2)N1S(=O)(=O)c1ccc(C)cc1	-1.6	-2.6	·	89.1µM*	-0.2%	·
O=[N+]([O-])c1cc(S(=O)(=O)Nc2ccc(Cl)cc2)ccc1N/N=C/c1ccncc1	-6.8	-4.3	-15.3%	-16.9%	-0.1%	-25.3%
COc1ccc(-c2cccc(NS(=O)(=O)c3cccs3)c2)nn1	·	·	0.0%	-6.1%	9.6%[57 µM]	17.1%[59 µM]
SMILES	Six1-Eya2 blk	CtBP-E1A blk	BAZ2B inh	JMJD2A Tudor inh	HP1b binding inh	G9a inh
CCCCc1cc(=O)oc2cc(C)cc(OC(C)C(=O)NCc3ccncc3)c12 (stereo not given)	-3.0	8.2	-6.0%	-10.7%	20.4%	5.9%[0.0925 µM]
COc1ccc(CSc2nc3ccncc3n2Cc2nc(-c3ccc(OC)c(OC)c3)oc2C)cc1	·	·	-37.0%	?	26.6%	?
CC/C(C)=N/Nc1nc2c(c(=O)[nH]c(=O)n2C)n1Cc1ccccc1	-23.8	-12.8	?	?	?	-9.0%[2.33 µM]
COc1cccc(C(NC(C)=O)c2nc(-c3cc4ccccc4o3)cs2)c1 (stereo not given)	4.7	2.8	·	·	·	·
COc1ccc2c(c1)C(C)CC(C)(C)N2C(=O)CSc1nc2ccccc2s1 (stereo not given)	-3.7	-1.7	3.8%[57.1 µM]	3.4%	66.2%	7.5%
Cc1c(Cl)cccc1NC(=O)Cn1cnc2nc3c(cc2c1=O)CCCC3	·	·	4.6%	?	25.8%[57 µM]	-6.2%[59 µM]
CC(C)=CCC/C(C)=C/CNC(=O)C[C@H]1C[C@H](C(=O)N2CCCCC2)[C@@]2(CCc3ccccc3)c3[nH]c4cc(-c5ccco5)ccc4c3CCN2C1=O	-8.8	-7.0	·	-34.8%	7.5%	·
Oc1ccc(Cl)cc1C1=NNC(c2cccs2)C1 (stereo not given)	-6.0	-5.2	-37.9%	-33.1%[11.4 µM]	-11.2%	50.1µM*
Cc1ccc(C(=O)Nc2nc3nc(C)cc(=O)n3[nH]2)cc1	·	·	-4.0%	?	-8.5%	11.9%[59 µM]
CC(C)Oc1ccc(CNC(=O)c2sc3ncccc3c2-n2cccc2)cc1	·	·	1.6%	-1.3%	13.0%[57 µM]	-3.2%[59 µM]
O=C(Nc1ccc(NC(=O)C2CC2)nc1)c1ccccn1	-2.6	-0.6	?	44.7µM*	17.3%	31.6µM*
Cc1onc(-c2ccccc2)c1-c1csc(N/N=C/c2ccccc2)n1	-16.8	-6.5	-24.1%	?	20.8%	·
Cc1ccc(C(CCN(Cc2ccccc2)C(=O)c2ccco2)c2ccco2)cc1 (stereo not given)	-19.7	2.1	31.6µM*	20µM*	-4.6%	50.1µM*
CC(C)C(=O)Nc1ccccc1C(=O)OCc1cc(=O)n2nc(C3CC3)sc2n1	·	·	-14.2%	4.3%	38.4%	?
Cc1cccc2sc(N(CCN(C)C)C(=O)c3ccc4ccccc4c3)nc12	-22.2	·	?	?	-10.4%[57 µM]	39.8µM*
COc1ccccc1S(=O)(=O)Cc1ccc(C(=O)N2CCN(c3cc(Cl)ccc3C)CC2)o1	·	·	-32.7%	-18.9%	16.2%	-34.0%[59 µM]
Cc1ccc(S(=O)(=O)Nc2nc3n(n2)C(c2ccc(Cl)cc2)C=C(c2ccccc2)N3)cc1 (stereo not given)	·	·	-30.4%	-5.3%	38.4%	-36.0%[59 µM]
Cc1ccc(OCCCCCN2CCOCC2)cc1	-0.9	5.7	-1.1%	-2.0%	23.5%	22.8%[59 µM]
O=C(c1ccc(Sc2cccc(Cl)c2)c([N+](=O)[O-])c1)N1CCN(c2ccccn2)CC1	-23.8	-20.6	?	?	?	15.8µM*
COc1cc(C(=O)NC(c2ccccc2)c2ccccc2)cc(OC)c1C	1.6	2.8	?	-5.7%	15.3%	50.1µM*
O=C(COc1ccccc1F)Nc1ccc(OCc2cc(=O)n3ccccc3n2)cc1	·	·	-5.1%	4.9%	4.5%[57 µM]	-2.1%[59 µM]

Assay outcomes from PubChem BioAssay.
